Screening results deposited in PubChem BioAssay by Broad Institute.
Myc binder – binds human c-Myc on microarray; P01106; small molecule microarray, His-c-Myc binding, anti-His fluorescence; calls only; hit rate 1.5% among 17,000; AID 624141;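 active means spot fluorescence over background with P-value below 7% in all four replicate spots, showing protein binding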;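 further: score is binary with 100 for all four spots passing and 0 otherwise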
Target sequence (P01106 whole entry, looked up): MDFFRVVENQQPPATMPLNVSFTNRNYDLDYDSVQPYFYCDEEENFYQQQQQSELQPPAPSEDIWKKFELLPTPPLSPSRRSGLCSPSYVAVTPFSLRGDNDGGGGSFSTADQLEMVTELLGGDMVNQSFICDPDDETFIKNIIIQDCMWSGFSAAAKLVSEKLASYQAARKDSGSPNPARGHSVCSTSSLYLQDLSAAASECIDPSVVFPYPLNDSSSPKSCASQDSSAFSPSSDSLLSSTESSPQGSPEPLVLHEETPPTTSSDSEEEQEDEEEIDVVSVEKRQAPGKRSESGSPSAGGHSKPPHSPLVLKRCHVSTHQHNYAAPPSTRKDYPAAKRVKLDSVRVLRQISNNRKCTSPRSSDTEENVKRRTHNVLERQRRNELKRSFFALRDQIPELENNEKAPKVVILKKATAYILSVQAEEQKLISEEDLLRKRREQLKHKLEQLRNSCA
STAT3 SMM – binders of human STAT3 | calls only | P40763 | AID 624138 | Small molecule microarray, His-STAT3 binding, anti-His fluorescence | hit rate 0.2% among 17,000;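 active means compounds whose four printed spots each show fluorescence over background unusually high for their array block, chance value under 7%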
mut p53 SMM – binds human mutant p53 on microarray; small molecule microarray binding, anti-GST fluorescence; calls only; hit rate 0.4% among 17,000; AID 624136;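 active means compounds whose four printed spots each glow above background more than chance allows, each with a p-value under 7%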
p53 PUMA act – mutant p53 pathway reactivation; activation, % at 9.98 µM; AID 624151; SW480 PUMA-promoter luciferase; hit rate 1.5% among 28,000; in the data active means activation above about 52%
NFkB SMM – NF-kappa-B p105 (human) binding; P19838; Small molecule microarray, anti-His fluorescence binding; calls only; hit rate 1.3% among 17,000;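 active means spot fluorescence over background significantly raised, with a chance value under 7% in all four replicate spots of the compound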;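 further: probe protein is his-tagged human p50 processed subunit at 1 µg/ml; raw spot fluorescence signals with no normalization applied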
Starred values were filed as active, the others as inactive; i = inactive; x = no result shown; + = active, no number. Rows were chosen to be rich in hits. Some 2.6% of all compounds tested hit in one or more screens of this group.

SMILES | Myc binder | STAT3 SMM | mut p53 SMM | p53 PUMA act | NFkB SMM
C[C@@H]1CN([C@H](C)CO)C(=O)Cc2cc(N(C)C)ccc2O[C@H]1CN(C)Cc1ccncc1 | i | i | i | 2 | i
Cc1ccc(NC(=O)COc2ccc(Cl)c(C)c2)c([N+](=O)[O-])c1 | x | x | x | 59* | x
COc1ccc(OC)c(NC(=O)CN2CCC(C(N)=O)(N3CCCCC3)CC2)c1 | x | x | x | 2 | x
O=C(O)CC(Cc1ccccc1)C(=O)Nc1ccc(Cl)c(Cl)c1 (configuration not stated) | i | i | i | -2 | i
C[C@H](CO)N1C[C@H](C)[C@@H](CN(C)C(=O)Nc2ccccc2)OCCCC[C@H](C)Oc2ccc(NC(=O)Nc3ccccc3)cc2C1=O | + | i | i | -2 | +
c1ccc2c(c1)[nH]c1nc(SCCN3CCCCC3)nnc12 | + | i | i | 9 | i
CCn1nccc1C(=O)Nc1nc2ccccc2n1CCN1CCCCC1 | + | i | i | -2 | i
COc1cc2c(cc1NC(=O)CSc1nnc(N)s1)oc1ccccc12 | i | i | i | 117* | i
C=CCSc1n[nH]c(-c2ccc(C(F)(F)F)cc2)n1 | x | x | x | 111* | x
Cc1ccc(S(=O)(=O)N[C@H](C(=O)NCCn2cc(CN3C(=O)COC[C@H]3c3ccccc3)nn2)C(C)C)cc1 | i | i | + | x | i
C[C@H](CO)N1C[C@H](C)[C@@H](CN(C)C(=O)Nc2ccc(F)cc2)Oc2ccc(NS(=O)(=O)c3ccc(Cl)cc3)cc2CC1=O | i | i | i | 2 | i
Cc1cc(=O)oc2cc(NC(=S)NCc3cccnc3)ccc12 | x | x | x | 75* | x
O=C(COc1ccc(S(=O)(=O)NC2CCCCC2)cc1Cl)N1CCOCC1 | x | x | x | -9 | x
Cc1ccc(C2=NN(C(=O)CCC(=O)O)C(c3ccc(F)cc3)C2)cc1 (configuration not stated) | x | x | x | -12 | x
CCc1cccc(OCC(=O)Nc2cc([N+](=O)[O-])ccc2O)c1 | x | x | x | 74* | x
CCCN(C)C[C@H]1OCCCC[C@@H](C)Oc2ccc(NS(=O)(=O)c3ccc(OC)cc3)cc2C(=O)N([C@H](C)CO)C[C@@H]1C | i | i | i | -3 | i
CCOc1ccc(NC(=O)CSc2ncccn2)cc1 | x | x | x | 54* | x
C[C@H](CO)N1C[C@H](C)[C@H](CN(C)C(=O)Cc2ccccc2)OCCCC[C@H](C)Oc2ccc(NC(=O)Nc3ccc(F)cc3)cc2C1=O | i | i | i | -29 | i
O=C(COc1ccc(Cl)cc1)Nc1ccc2nn(-c3ccc(F)cc3)nc2c1 | x | x | x | 41 | x
C[C@@H]1CN([C@H](C)CO)C(=O)Cc2cc(NC(=O)CCN3CCOCC3)ccc2O[C@@H]1CN(C)C(=O)Nc1cccc2ccccc12 | i | i | i | -4 | i
COc1cc2c(cc1NC(=O)CSc1nnnn1C)oc1ccccc12 | x | x | x | 147* | x
Cc1noc(C)c1S(=O)(=O)N(C)C[C@H]1OCCCC[C@@H](C)Oc2ccc(N(C)C)cc2C(=O)N([C@@H](C)CO)C[C@@H]1C | + | + | i | 7 | +
COc1ccc(-c2cnc3c(c2)C(=O)N([C@@H](C)CO)C[C@@H](C)[C@@H](CN(C)C(=O)Cc2ccccn2)O3)cc1 | x | x | x | 3 | x
Cc1c(NC(=O)COc2ccc(Br)cc2)cccc1-c1nc2ncccc2o1 | i | i | i | 54* | i
C[C@H]1CCCCO[C@@H](CN(C)Cc2ccccc2)[C@@H](C)CN([C@@H](C)CO)C(=O)c2cc(NC(=O)Nc3ccc4c(c3)OCO4)ccc2O1 | i | i | i | -29 | i
SMILES | Myc binder | STAT3 SMM | mut p53 SMM | p53 PUMA act | NFkB SMM
C[C@@H]1CN([C@H](C)CO)C(=O)c2cccc(NC(=O)Nc3ccc(C(F)(F)F)cc3)c2O[C@H]1CN(C)CC1CC1 | i | + | i | -13 | i
CN(C)c1c(F)cc(C(=O)NC(=O)NC2=NCCS2)cc1F | x | x | x | 61* | x
O=C1c2cccc3cccc(c23)C(=O)N1CCCSc1n[nH]c(-c2ccc(F)cc2)n1 | x | x | x | 55* | x
O=C(CC1NC2CCCCC2NC1=O)Nc1ccc(Cl)cc1 (configuration not stated) | x | x | x | 9 | x
C[C@@H]1CN([C@H](C)CO)C(=O)c2cccc(N(C)C)c2O[C@H]1CN(C)C | i | i | i | 1 | i
COC(=O)c1ccc(COc2nc(C)cc(C)c2C#N)o1 | i | i | i | 49 | i
Cc1cc(C)c(S(=O)(=O)N(CC(=O)Nc2ccc(C(N)=O)cc2)C2CCCCC2)c(C)c1 | x | x | x | 4 | x
CC(=O)c1cccc(NC(=O)Cc2ccccc2[N+](=O)[O-])c1 | x | x | x | 13 | x
CC(=O)O[C@@H]1c2c(ccc3ccc(=O)oc23)OC(C)(C)[C@@H]1OC(=O)C=C(C)C | i | i | i | 6 | i
COc1ccc(NC(=O)COc2cc(C)cc(C)c2C)c([N+](=O)[O-])c1 | x | x | x | -7 | x
Cc1ccc(-c2nnc3c4ccccc4c(C)nn23)cc1S(=O)(=O)N(C)CCO | x | x | x | 56* | x
COC(=O)C(CC#Cc1ccc2c(c1)[C@]1(C(=O)N2)[C@H](c2ccc(OCCO)cc2)N2[C@H](c3ccccc3)[C@H](c3ccccc3)OC(=O)[C@H]2[C@@H]1C(=O)N1CCCCCCC1)C(=O)OC | i | i | + | x | i
C=CC1(C)C=C2CCC3C(C)(C)C(O[C@@H]4O[C@@H](CO)[C@H](O)[C@H]4O)CCC3(C)C2CC1O[C@@H]1O[C@H](C)[C@H](O)[C@H](O)[C@H]1O (some centres not stated) | i | i | i | -15 | +
O=C(COc1ccc(Br)cc1CO)Nc1ccccc1 | i | i | i | 127* | i
O=C(CSc1nnc(-c2cccc(Cl)c2)n1-c1ccccc1)Nc1ccccc1-c1ccccc1 | x | x | x | -55 | x
CS(=O)(=O)N(CC(=O)NC1CCCCC1)c1cc(Cl)c(Cl)cc1Cl | x | x | x | -12 | x
O=C1O[C@H](c2ccccc2)[C@H](c2ccccc2)N2[C@H]1[C@@H](C(=O)N1CCCCCCC1)[C@]1(C(=O)Nc3ccc(C#CC4(O)CCCCCC4)cc31)[C@H]2c1ccccc1OCCO | i | i | + | x | i
c1ccc(OCCSc2nnc3n(-c4ccccc4)c4ccccc4n23)cc1 | x | x | x | 5 | x
C[C@@H]1CCCCO[C@@H](CN(C)Cc2ccc3c(c2)OCO3)[C@H](C)CN([C@@H](C)CO)C(=O)c2cc(NC(=O)CCCN(C)C)ccc2O1 | i | i | i | -1 | i
C[C@H]1CN([C@@H](C)CO)S(=O)(=O)c2ccc(C#Cc3cccc(F)c3)cc2O[C@H]1CN(C)S(=O)(=O)c1ccccc1F | x | x | x | 8 | x
Clc1cccc(C=NC=Nc2cccc(Cl)c2)c1 | i | i | i | 73* | i
CC(C)NC(=O)N(C)C[C@H]1OCCCC[C@@H](C)Oc2ccc(NC(=O)Nc3ccc(F)cc3)cc2C(=O)N([C@H](C)CO)C[C@@H]1C | i | i | i | -4 | i
COC(=O)C(CC#Cc1ccc2c(c1)[C@]1(C(=O)N2)[C@H](c2ccc(OCCO)cc2)N2[C@H](c3ccccc3)[C@H](c3ccccc3)OC(=O)[C@H]2[C@@H]1C(=O)N1CCN(c2ncccn2)CC1)C(=O)OC | i | i | i | x | i
